# Like-named read-outs stand apart in the source and are kept apart here.
# Legend:
# Parameters in all cases: species or system human, MV4-11 + K-562 + COLO205 + SK-N-BE2 + OVCAR-8
# ADCK3 = conditions: read-out: apparent Kd, n = 1
# BTK = conditions: read-out: apparent Kd; compound concentrations: 100 nM and 1000 nM (sheet 'Samples'), CATDS: 0.33731493843611998; n = 1
# JAK2 = conditions: read-out: apparent Kd; compound concentrations:100 nM and 1000 nM (sheet 'Samples'); n = 1
# PIK3C3 = conditions: read-out: apparent Kd; compound concentrations:100 nM and 1000 nM (sheet 'Samples'); n = 1
# TEC = conditions: read-out: apparent Kd; compound concentrations:100 nM and 1000 nM (sheet 'Samples'); n = 1
# ZAK = conditions: read-out: apparent Kd; compound concentrations:100 nM and 1000 nM (sheet 'Samples'); n = 1
# GALK1 = conditions: read-out: apparent Kd; compound concentrations: 100 nM and 1000 nM (sheet 'Samples'), CATDS: 0.119899430557505; n = 1
# MAPK14 = conditions: read-out: apparent Kd; compound concentrations: 100 nM and 1000 nM (sheet 'Samples'), CATDS: 0.15490410585255601; n = 1
# MAPK1 = conditions: read-out: apparent Kd; compound concentrations: 100 nM and 1000 nM (sheet 'Samples'), CATDS: 0.12427254642557201; n = 1
# PIK3CD = conditions: read-out: apparent Kd, n = 1
# PIM2 = conditions: read-out: apparent Kd; compound concentrations: 100 nM and 1000 nM (sheet 'Samples'), CATDS: 0.117779820663657; n = 1
# STK16 = conditions: read-out: apparent Kd; compound concentrations: 100 nM and 1000 nM (sheet 'Samples'), CATDS: 0.13061388910889801; n = 1
# ADCK1 = conditions: read-out: apparent Kd; compound concentrations:100 nM and 1000 nM (sheet 'Samples'); n = 1
# CIT = conditions: read-out: apparent Kd; compound concentrations:100 nM and 1000 nM (sheet 'Samples'); n = 1
# CSNK1D = conditions: read-out: apparent Kd; compound concentrations:100 nM and 1000 nM (sheet 'Samples'); n = 1
# CSNK1E = conditions: read-out: apparent Kd; compound concentrations:100 nM and 1000 nM (sheet 'Samples'); n = 1
# DJA1 = test system: T1, DJA1; conditions: read-out: apparent Kd; compound concentrations:100 nM and 1000 nM (sheet 'Samples'); n = 1
# T1 construct: gene DNAJA1
# GAK = conditions: read-out: apparent Kd; compound concentrations:100 nM and 1000 nM (sheet 'Samples'); n = 1
# IARS = conditions: read-out: apparent Kd; compound concentrations:100 nM and 1000 nM (sheet 'Samples'); n = 1
# PRKACB = conditions: read-out: apparent Kd; compound concentrations:100 nM and 1000 nM (sheet 'Samples'); n = 1
# PRKCD = conditions: read-out: apparent Kd; compound concentrations:100 nM and 1000 nM (sheet 'Samples'); n = 1
# PRKCQ = conditions: read-out: apparent Kd; compound concentrations:100 nM and 1000 nM (sheet 'Samples'); n = 1
# PRKD2 = conditions: read-out: apparent Kd; compound concentrations:100 nM and 1000 nM (sheet 'Samples'); n = 1
# PRKD3 = conditions: read-out: apparent Kd; compound concentrations:100 nM and 1000 nM (sheet 'Samples'); n = 1
# TNIK = conditions: read-out: apparent Kd; compound concentrations:100 nM and 1000 nM (sheet 'Samples'); n = 1
# TAOK1 = conditions: read-out: apparent Kd; compound concentrations:100 nM and 1000 nM (sheet 'Samples'); n = 1
# ARAF = conditions: read-out: apparent Kd; compound concentrations: 100 nM and 1000 nM (sheet 'Samples'), CATDS: 0.31382782577056201; n = 1
# PIK3CB = conditions: read-out: apparent Kd, compound concentrations: 100 nM and 1000 nM (sheet 'Samples'), n = 1
# AKT3 = conditions: read-out: apparent Kd; compound concentrations: 100 nM and 1000 nM (sheet 'Samples'), CATDS: 0.239087060290751; n = 1
# ADRBK1 = conditions: read-out: apparent Kd; compound concentrations: 100 nM and 1000 nM (sheet 'Samples'), CATDS: 0.28294798490762901; n = 1
# AKT2 = conditions: read-out: apparent Kd; compound concentrations: 100 nM and 1000 nM (sheet 'Samples'), CATDS: 0.297394073145339; n = 1
# AKT1 = conditions: read-out: apparent Kd; compound concentrations: 100 nM and 1000 nM (sheet 'Samples'), CATDS: 0.39563035574495098; n = 1
# PI4KA = conditions: read-out: apparent Kd; compound concentrations: 100 nM and 1000 nM (sheet 'Samples'), CATDS: 8.9803456150084393E-2; n = 1
# PIK3CA = conditions: read-out: apparent Kd; compound concentrations: 100 nM and 1000 nM (sheet 'Samples'), CATDS: 0.36477997446567001; n = 1
# PIK3CG = conditions: read-out: apparent Kd; compound concentrations: 100 nM and 1000 nM (sheet 'Samples'), CATDS: 0.133003472389642; n = 1
# PRKDC = conditions: read-out: apparent Kd; compound concentrations: 100 nM and 1000 nM (sheet 'Samples'), CATDS: 9.9642367307020793E-2; n = 1
# SRRT = conditions: read-out: apparent Kd; compound concentrations: 100 nM and 1000 nM (sheet 'Samples'), CATDS: 7.4591136223679494E-2; n = 1
# TOP2B = conditions: read-out: apparent Kd; compound concentrations: 100 nM and 1000 nM (sheet 'Samples'), CATDS: 7.4747311850649895E-2; n = 1
# GSK3A = conditions: read-out: apparent Kd; compound concentrations: 100 nM and 1000 nM (sheet 'Samples'), CATDS: 0.39261135326021201; n = 1
# GSK3B = conditions: read-out: apparent Kd; compound concentrations: 100 nM and 1000 nM (sheet 'Samples'), CATDS: 0.34419414793352499; n = 1
# [1] = compound concentrations:100 nM and 1000 nM (sheet 'Samples')
# [2] = compound concentrations: 100 nM and 1000 nM (sheet 'Samples'), CATDS: 1
structure (smiles),measurement,setting,value
C=CC(=O)Nc1cc(-n2c(=O)ccc3cnc4ccc(-c5ccc(NS(C)(=O)=O)cc5)cc4c32)ccc1C [BMX-IN-1],potency estimated from few doses,ADCK3; [1],1160 nM
same,potency estimated from few doses,BTK,186 nM
same,potency estimated from few doses,JAK2,466 nM
same,potency estimated from few doses,PIK3C3,1530 nM
same,potency estimated from few doses,TEC,540 nM
same,potency estimated from few doses,ZAK,782 nM
Cc1ccc(NC(=O)c2ccnc(N3CCN(C)CC3)c2)cc1-c1ccc(C(=O)NCC2CC2)cc1 [GW775604X],potency estimated from few doses,"ADCK3; compound concentrations: 100 nM and 1000 nM (sheet 'Samples'), CATDS: 0.117650755909267",1660 nM
same,potency estimated from few doses,GALK1,1570 nM
same,potency estimated from few doses,MAPK14,840 nM
same,potency estimated from few doses,MAPK1,1430 nM
same,potency estimated from few doses,"PIK3CD; compound concentrations: 100 nM and 1000 nM (sheet 'Samples'), CATDS: 0.661841764967533",59 nM
same,potency estimated from few doses,PIM2,1650 nM
same,potency estimated from few doses,STK16,1250 nM
FC(F)(F)c1ccc(/C=C/c2cncnc2Nc2ccc3[nH]c(Cc4ccccc4)nc3c2)cc1 [GW709199X],potency estimated from few doses,ADCK3; [2],456 nM
Cc1n[nH]c2ccc(-c3cc(OC[C@@H](N)Cc4ccccc4)cnc3-c3ccoc3)cc12.Cc1n[nH]c2ccc(-c3cc(OC[C@@H](N)Cc4ccccc4)cnc3-c3ccoc3)cc12.O=C(O)C(F)(F)F.O=C(O)C(F)(F)F [GSK507358A],potency estimated from few doses,ADCK1,1140 nM
same,potency estimated from few doses,CIT,1120 nM
same,potency estimated from few doses,CSNK1D,711 nM
same,potency estimated from few doses,CSNK1E,1160 nM
same,potency estimated from few doses,DJA1,890 nM
same,potency estimated from few doses,GAK,1500 nM
same,potency estimated from few doses,IARS,2080 nM
same,potency estimated from few doses,PIK3CD; [1],108 nM
same,potency estimated from few doses,PRKACB,1740 nM
same,potency estimated from few doses,PRKCD,1510 nM
same,potency estimated from few doses,PRKCQ,1580 nM
same,potency estimated from few doses,PRKD2,690 nM
same,potency estimated from few doses,PRKD3,353 nM
same,potency estimated from few doses,TNIK,141 nM
COc1cc2ncn(-c3cc(OCC4CCCCC4)c(C(N)=O)s3)c2cc1OC [GSK204559A],potency estimated from few doses,ADCK3; [1],1060 nM
same,potency estimated from few doses,PIK3CD; [1],190 nM
same,potency estimated from few doses,TAOK1,1460 nM
N#Cc1c(C(=O)c2ccccc2)cnn1-c1ccccc1 [RO1150868-000],potency estimated from few doses,"ADCK3; compound concentrations: 100 nM and 1000 nM (sheet 'Samples'), CATDS: 0.41640381160796702",510 nM
same,potency estimated from few doses,ARAF,875 nM
same,potency estimated from few doses,PIK3CB; CATDS: 0.29308113927572399,1020 nM
CNC(=O)c1cncc(/C=C/c2ccccc2Cl)c1 [GW445017X],potency estimated from few doses,ADCK3; [2],747 nM
Cc1c(Cn2ccn3c(=O)nc(N4CCOCC4)cc23)cccc1C(F)(F)F [GSK2336394A],potency estimated from few doses,"ADCK3; compound concentrations: 100 nM and 1000 nM (sheet 'Samples'), CATDS: 0.28209603435573799",575 nM
same,potency estimated from few doses,AKT3,1030 nM
same,potency estimated from few doses,PIK3CB; CATDS: 0.78583542489200198,54.2 nM
O=C1NC(=O)C(c2c[nH]c3ccccc23)=C1c1ccccc1 [RO0316849-000],potency estimated from few doses,"ADCK3; compound concentrations: 100 nM and 1000 nM (sheet 'Samples'), CATDS: 0.47545697813848398",812 nM
same,potency estimated from few doses,ADRBK1,2270 nM
same,potency estimated from few doses,AKT2,2010 nM
FC(F)(F)c1ccc(-c2nn3ncccc3c2-c2ccnc(Nc3ccc(Cl)c(C(F)(F)F)c3)n2)cc1 [GW829350X],potency estimated from few doses,"ADCK3; compound concentrations: 100 nM and 1000 nM (sheet 'Samples'), CATDS: 0.67916876553854699",727 nM
same,potency estimated from few doses,AKT1,2350 nM
Nc1ncc(-c2ccc3nccc(-c4ccncc4)c3c2)cc1S(=O)(=O)N1CCOCC1 [GSK1627798A],potency estimated from few doses,"ADCK3; compound concentrations: 100 nM and 1000 nM (sheet 'Samples'), CATDS: 7.8381532556713998E-2",1520 nM
same,potency estimated from few doses,PI4KA,893 nM
same,potency estimated from few doses,PIK3CA,11.1 nM
same,potency estimated from few doses,PIK3CB; CATDS: 0.118363122139114,366 nM
same,potency estimated from few doses,"PIK3CD; compound concentrations: 100 nM and 1000 nM (sheet 'Samples'), CATDS: 0.63403927390637105",3.67 nM
same,potency estimated from few doses,PIK3CG,258 nM
same,potency estimated from few doses,PRKDC,627 nM
same,potency estimated from few doses,SRRT,1900 nM
same,potency estimated from few doses,TOP2B,1880 nM
Cc1ccc(C)c(C2=C(c3cn(C)c4ccccc34)C(=O)NC2=O)c1 [RO0317699-000],potency estimated from few doses,"ADCK3; compound concentrations: 100 nM and 1000 nM (sheet 'Samples'), CATDS: 0.28187952548436401",629 nM
same,potency estimated from few doses,GSK3A,316 nM
same,potency estimated from few doses,GSK3B,404 nM

# Reference: PMC11062922 (Nature Chemical Biology, 2023)
